# Data taken from PubChem BioAssay AID624297 (National Center for Advancing Translational Sciences (NCATS), 2012).
# Among all 340,000 compounds or so, about 6,200 (1.8%) were called active. Another 10% or so got no clear call; they are omitted. Calls come from the whole dose curve; as a rule, active = well fitted activation curve with a large enough effect; inconclusive = small, poorly fitted or top-dose-only effect; inactive = no such curve, though single readings can be large or run the other way. The list comes from a sample in which actives are over-represented; it also holds similar structures and randomly drawn compounds. Where a call stands in place of a potency, no number is given.
# Assay: A quantitative high throughput screen for small molecules that induce DNA re-replication in SW480 colon adenocarcinoma cells. Note: nearly all actives have a fitted effect of over 55% in size.
# Conditions: Hoechst DNA content imaging, 48 h; series mostly up to 46.1 µM
# Method in brief: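 Cells (250 per well) received 23 nL compound or DMSO by pin tool and were kept 48 hr at 37 C, 5% CO2. Nuclei were then stained with Hoechst for 40 min and scanned for DNA content.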
# Potency is the fitted concentration of half-maximal effect.
Compound,Potency,re-replication activation
COc1cc(OC)cc(C(=O)NCC(=O)N2CCCCCCC2)c1,inactive,
CN(CCc1ccccc1)C(=O)c1cccc(NC(=O)Cc2cccc(NC(=O)C3CCCN(C(=O)CCc4ccccc4)C3)c2)c1 (centres undefined),inactive,
CC1(C)CC(=O)C(CC(=O)N2CCC(Cc3ccccc3)CC2)C(=O)C1,inactive,
COC1=CC(=O)OC(C)(c2ccccc2)C1 (centres undefined),inactive,
COc1ccc(CSc2nc(N3CCOCC3)c3c(c2C#N)CC(C)(C)OC3)cc1,inactive,
COc1ccc(CCNC(=O)COC(=O)c2ncc(Cl)c(Cl)c2Cl)cc1OC,inactive,
Cc1nnc(OCC(=O)NCCC2=CCCCC2)c2ccccc12,16.4 µM (active),
CCOc1ccc(-c2cc(C(=O)N/N=C/c3ccc(O)cc3)c3ccccc3n2)cc1,18.4 µM (active),
CCN(CC)CCCC(C)n1c2nc(=O)[nH]c(=O)c-2nc2cc(Cl)ccc21 (centres undefined),11.6 µM (active),
CCOc1ccc2nc(NC(=O)c3cc([N+](=O)[O-])ccc3N3CCOCC3)sc2c1,inactive,
O=C(CN1C(=O)NC2(CCOc3ccccc32)C1=O)Nc1cccc([N+](=O)[O-])c1 (centres undefined),inactive,
N#CC(Cc1cc2ccccc2n1S(=O)(=O)c1ccccc1)OCc1ccccc1 (centres undefined),inactive,
Cc1ccc(-c2csc(C(C#N)=C(O)CN3CCN(C(=O)c4ccco4)CC3)n2)cc1,inactive,
CC(=O)Nc1ccc(S(=O)(=O)Nc2ccc(N3CCCCC3)cc2)cc1,inactive,
Cc1cccc(CSc2nnc(NC(=O)CSc3nnc(C)s3)s2)c1,inactive,
Cc1ccc(OCCCn2c(=O)oc3ccccc32)cc1,inactive,
Cc1ccc(S(=O)(=O)N2CCN(C(=O)COC(=O)CNC(=O)c3ccc(C(C)(C)C)cc3)CC2)c(C)c1,inactive,
O=c1c2ccccc2ncn1CCc1ccncc1,inactive,
COc1ccccc1CC(=O)Nc1ccc(F)cc1F,inactive,
CCCn1c(=NC(C)=O)c(C(=O)OCC)cc2c(=O)n3ccccc3nc21,inactive,
Cc1ccc(-n2c(=O)c(C#N)cc3c(=O)n4ccccc4nc32)cc1C,inactive,

Compound,Potency,re-replication activation
COc1ccc(CNC(=O)C2CC(c3ccc(C(F)(F)F)cc3)=NO2)cc1 (centres undefined),inactive,
CCN(CC)CCCNC(=O)c1cc2c(=O)[nH]c3ccc(C)cc3c2s1,inactive,
COc1ccc(C(=O)Nc2ncc3c(n2)-c2ccccc2CC3)cc1,inactive,
CN(C(=O)COC(=O)Cn1cnc2c1c(=O)n(C)c(=O)n2C)C1(C#N)CCCCC1,inactive,
CN(C)c1ccc(C2N(C)C(=O)c3ccccc3N2C)cc1 (centres undefined),inactive,
Cc1cc(C)c(C#N)c(N2CCC(C(N)=O)CC2)n1,inactive,
COc1cc(NC(=O)COC(=O)c2cc(S(=O)(=O)N3CCOCC3)ccc2F)cc(OC)c1,inactive,
COc1ccc(-c2onc(C)c2-c2ccc3c(c2)OCCO3)c(O)c1,14.6 µM (active),
Cc1nnnn1/C(=C\c1ccccc1)C(=O)OCC(=O)N1CC2(C)CC1CC(C)(C)C2 (centres undefined),18.4 µM (active),
COc1ccc(S(=O)(=O)N(C)C[C@H]2Oc3ccc(NS(=O)(=O)c4cccs4)cc3CC(=O)N([C@H](C)CO)C[C@H]2C)cc1,,-2.46% [at 9.22 µM] (inactive)
Cc1ccc(CNC(=O)COC(=O)C2CCC2)cc1,inactive,
Cc1c(/C=N\NC(=O)c2cc3ccccc3o2)c2ccccc2n1C,9.2 µM (active),
Cc1cc(C(=O)N/N=C/c2ccc(N3CCOCC3)cc2)c(C)o1,inactive,
Cn1cnnc1SCc1nnc(-c2ccccc2Br)o1,inactive,
COc1ccc2nc(N3C(=O)C(O)=C(C(=O)c4ccco4)C3c3ccco3)sc2c1 (centres undefined),inactive,
CC[C@]1(c2ccccc2OC)C(=O)N(C(=O)OC)N1C(=O)OC,23.1 µM (active),
Cc1ccc(S(=O)(=O)NC[C@H]2O[C@@H](n3cnc4c(N)ncnc43)[C@H](O)[C@@H]2O)s1,inactive,
O=C(C(=O)N1CCc2ccccc2C1)N1CCc2ccccc2C1,inactive,
CN1C(=O)c2ccc(NC(=O)c3c(F)c(F)c(F)c(F)c3F)cc2C1=O,inactive,
NC(=O)C1(Nc2ccccc2Cl)CCCC1,inactive,
O=C(CNC(=O)c1ccccc1F)OCC(=O)c1c[nH]c2ccccc12,inactive,

Compound,Potency,re-replication activation
Cc1ccc(C)c(N2CCN(C(=O)CCc3nc(-c4cccc(C(F)(F)F)c4)no3)CC2)c1,inactive,
CCc1c(Nc2ccccc2C)nc(N)[nH]c1=O,inactive,
CCc1ccc(OCC(=O)NCC(c2ccc(Cl)cc2)N2CCCCC2)cc1 (centres undefined),9.2 µM (active),
COC(=O)C1CC2=C(CC(C)(C)CC2=O)N(c2ccccc2)C1=O (centres undefined),inactive,
Oc1ccc(CNc2ccccc2O)cc1,20.6 µM (active),
COc1cc(/C=N/NC(=O)CNC(=O)c2ccncc2)ccc1OC(C)=O,inactive,
COc1ccc2oc(N)nc2c1,inactive,
COc1cccc(OC)c1C(=O)Nc1sc2c(c1C(N)=O)CCCC2,inactive,
CCN(C(=O)CSc1cccc[n+]1[O-])c1ccccc1,inactive,
CCOc1ccccc1CNS(=O)(=O)c1cc(-c2cc(C)no2)ccc1C,inactive,
Cc1cc(C(=O)N/N=C/c2cc([N+](=O)[O-])cc(C)c2O)n[nH]1,inactive,
C[C@]12CC[C@H](O)CC1=CCC1C2CC[C@@]2(C)C1CC[C@@H]2NC(=O)CCC(=O)O (some centres undefined),inactive,
O=C(Cc1ccc(Cl)cc1)c1ccccc1,inactive,
Cc1ccnc(NC(=O)c2ccco2)n1,inactive,
Cc1nc(N2CCOCC2)nc2c1CCCC2,inactive,
CC(C)c1nc2ccc(C(=O)O)cc2[nH]1,inactive,
Cc1cn([C@H]2CC(F)[C@@H](CO)O2)c(=O)[nH]c1=O (some centres undefined),inactive,
CCN(CC)c1ccc(NC(=O)c2ccc(Cl)nc2)cc1,16.4 µM (active),
COc1ccc(S(=O)(=O)N(C)C[C@H]2Oc3c(NC(=O)Nc4ccc5c(c4)OCO5)cccc3C(=O)N([C@H](C)CO)C[C@@H]2C)cc1,inactive,
COc1cccc(C(=O)NC(=O)Nc2nc(C)cc(C(F)(F)F)n2)c1,inactive,
Cc1c(CC(=O)NCCCCCC(=O)O)c(=O)oc2cc3occ(-c4ccccc4)c3cc12,inactive,

Compound,Potency,re-replication activation
C/C(=N/OC(=O)c1c(-c2c(F)cccc2Cl)noc1C)c1cnccn1,inactive,
CN(C)S(=O)(=O)c1cccc(-c2nn(-c3ccccc3)cc2/C=C2\SC(=S)N(CC(=O)O)C2=O)c1,16.4 µM (active),
Cc1[nH]c(=O)c(C(=O)/C=C/c2ccccc2)c2c1CCCC2,20.6 µM (active),
O=[N+]([O-])c1ccccc1/C=C/CN1CCCC(CO)C1 (centres undefined),inactive,
CCc1nnc(NC(=O)CCCSc2nc3ccccc3[nH]2)s1,inactive,
OC(COc1ccccc1)CN1CCN(c2cccc(Cl)c2)CC1 (centres undefined),inactive,
CC(=O)c1ccc(Oc2cc(C)nc(-n3nc(C)cc3C)n2)cc1,1.84 µM (active),
O=C(C(=O)N1CCc2ccccc2C1)c1c[nH]c2ccccc12,4.11 µM (active),
COC(=O)c1ccc(CNC(=O)Cn2cc(C)c(=O)[nH]c2=O)cc1,inactive,
CN(c1ccccc1)S(=O)(=O)c1ccc(Cl)c(C(=O)OCC(=O)NCc2ccco2)c1,inactive,
CCc1nc(C)cn1S(=O)(=O)c1cc(OC)c(C)cc1C,inactive,
O=[N+]([O-])c1ccccc1/C=C/CN1CCC(O)CC1,inactive,
Oc1ccccc1/C=N/n1c(-c2cccs2)n[nH]c1=S,inactive,
Cn1nc(-c2ccccc2)c(CSc2cccc(Cl)c2)c1Cl,16.4 µM (active),
Cc1ccc(C2CC(=O)NC(SCC(=O)OCc3ccccc3)=C2C#N)o1 (centres undefined),inactive,
NS(=O)(=O)c1ccc(NC(=O)COC(=O)c2cc3ccccc3oc2=O)cc1,inactive,
Cc1csc(=O)n1CC(=O)Nc1ccc(S(C)(=O)=O)cc1,inactive,
CN(c1ccccc1)S(=O)(=O)c1ccc(C(=O)N2CCN(c3ccccc3Cl)CC2)cc1,inactive,
O=C(OCC(=O)N1CCN(c2ccccc2)CC1)c1ccc([N+](=O)[O-])s1,inactive,
Nc1cccc2c1C(=O)N(Cc1nnc(-c3ccccc3Br)o1)C2=O,16.4 µM (active),
CCN1CCC2(CC1)N=C(c1ccc(F)cc1)C(=S)N2C(=O)c1ccc(C)cc1,20.6 µM (active),
